This is an account of results in PubChem BioAssay AID651871 (Sanford-Burnham Center for Chemical Genomics, 2012).

Molecules are shown by their SMILES. “And” between values parts separate entries of the source, which are not always exact repeats. Equal values may be shown once.

For this assay, the system named is H9c2. Nature of the assay: protection of cardiomyocytes from stress damage, SAR follow-up, cell-based, panel, H9c2 and HL-1, ATP luminescence, set 2 (AID 651871).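 Note: cells exposed to stressor for 2 h before ATP readout; reference of the scale not given here.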 As to conditions: H9c2/HL-1 cardiomyocytes, 2-deoxyglucose stress, with 2-deoxyglucose; run 11, at 79 µM (top of the series).
For `COc1ccc2nc(-c3cc(OC)c(OC)c(OC)c3)cc(C(=O)NCC(=O)Nc3ccc(C(C)=O)cc3)c2c1`, the activity (protection/inhibition) worked out at 68.6%.

On to `COc1ccc2c(c1OC)C(=O)N1c3ccccc3C(=O)N(Cc3cccc(Cl)c3Cl)C21` (stereo not drawn), for which the activity (protection/inhibition) was 89.7% and 82.5% and -2.54%.

In the case of `CCOC(=O)c1cccc(NC(=O)CNC(=O)c2cc(-c3cc(OC)c(OC)c(OC)c3)nc3ccccc23)c1`, the activity (protection/inhibition) came out at 112%.
